Test results published in PubChem BioAssay (NCI).
This is part of a sample that, as a whole, favours compounds with a hit. Of some 79,000 tested, about 15% had one in any assay. Unmarked numbers belong to inactive results. The source made the active and inactive calls. No stated cut-off is given here; in the data, active means growth inhibition above about 70%; inactive means the rest.

Experiments:
[1] = NCI Yeast Anticancer Drug Screen. Data for the wt1 strain (AID 149);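 further: 0% = growth of vehicle-treated wt1 cultures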; details: S. cerevisiae wt1 strain (SPY 50644) growth inhibition, stronger effect = higher value
In short: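 Readout: yeast growth inhibition, normalised to vehicle controls, in the wt1 strain exposed to test compounds.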

[2] = NCI Yeast Anticancer Drug Screen. Data for the rad50EPP+ strain (AID 151);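 further: 0% = growth of vehicle-treated control cultures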; details: S. cerevisiae rad50 mutant strain, stronger effect = higher value
In short: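 Exposing the rad50EPP+ strain to each compound, growth was compared with vehicle-only cultures to give inhibition.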

[3] = NCI Yeast Anticancer Drug Screen. Data for the mgt1 strain (AID 153); details: S. cerevisiae mgt1 mutant growth inhibition, stronger effect = higher value
In short: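 Genetically defined yeast (mgt1) treated with compound; inhibition of growth expressed against vehicle-treated controls.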

[4] = NCI Yeast Anticancer Drug Screen. Data for the rad50 strain (AID 155);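 further: 0% = growth of vehicle-only cultures of the same strain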; details: S. cerevisiae rad50 strain growth inhibition, stronger effect = higher value
In short: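 Compounds were tested on a yeast strain with an engineered DNA damage repair alteration; the reported value is growth inhibition normalised to vehicle treatment.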

[5] = NCI Yeast Anticancer Drug Screen. Data for the mec2-1 strain (AID 157); details: S. cerevisiae mec2-1 strain, stronger effect = higher value
In short: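 Readout is yeast growth inhibition, normalised to vehicle-treated controls, in the mec2-1 strain exposed to compound.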

[6] = NCI Yeast Anticancer Drug Screen. Data for the rad14 strain (AID 159);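 further: 0% = growth of vehicle-treated control cultures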; details: S. cerevisiae rad14 strain growth inhibition, stronger effect = higher value
In short: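 Compound-treated yeast with a defined DNA-repair lesion; growth inhibition normalised to vehicle-treated cultures.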

[7] = NCI Yeast Anticancer Drug Screen. Data for the sgs1 mgt1 strain (AID 161);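 further: 0% = growth of cultures given vehicle only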; details: S. cerevisiae sgs1 mgt1 strain, stronger effect = higher value
In short: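 Growth of a repair-deficient yeast mutant was monitored after compound treatment and expressed as inhibition relative to vehicle-treated cultures.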

[8] = NCI Yeast Anticancer Drug Screen. Data for the CLN2oe strain (AID 163);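 further: 0% = growth of vehicle-only control cultures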; details: S. cerevisiae CLN2oe strain, stronger effect = higher value
In short: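 Values reflect how much compound exposure reduced yeast growth, referenced to vehicle-exposed cells. Assay organism is a strain with a defined genetic change affecting cell-cycle control.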

[9] = NCI Yeast Anticancer Drug Screen. Data for the cln2 rad14 strain (AID 165);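 further: 0% = growth equal to vehicle treated cultures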; details: S. cerevisiae cln2 rad14 strain, stronger effect = higher value
In short: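 Relative to vehicle controls, growth inhibition of compound-treated cln2 rad14 yeast was recorded.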

[10] = NCI Yeast Anticancer Drug Screen. Data for the bub3 strain (AID 167); details: S. cerevisiae bub3 mutant strain, stronger effect = higher value
In short: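 Growth of a checkpoint-deficient yeast mutant is measured after compound exposure. Values represent inhibition relative to vehicle.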

[11] = NCI Yeast Anticancer Drug Screen. Data for the wt2 strain (AID 169);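 further: 0% = growth of vehicle-treated yeast cultures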; details: S. cerevisiae wt2 strain growth inhibition, stronger effect = higher value
In short: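 Values express reduction in yeast growth under compound treatment, referenced to vehicle-treated cells.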

[12] = NCI Yeast Anticancer Drug Screen. Data for the mlh1 strain (AID 171);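 further: 0% = growth of vehicle-treated control cultures of the same strain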; details: S. cerevisiae mlh1 strain growth inhibition, stronger effect = higher value
In short: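 Steps: expose the defined-mutant yeast strain to compound; expose a parallel culture to vehicle; measure growth; express compound effect as inhibition relative to the vehicle culture.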

[13] = NCI Yeast Anticancer Drug Screen. Data for the sgs1 strain (AID 173);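 further: 0% = growth of vehicle-only control cultures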; details: S. cerevisiae sgs1 mutant, stronger effect = higher value
In short: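 Treat defined-mutant yeast with compound; measure growth; calculate inhibition relative to vehicle-treated cells.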

[14] = NCI Yeast Anticancer Drug Screen. Data for the mlh1 rad18 strain (AID 175); details: S. cerevisiae mlh1 rad18 strain growth inhibition, stronger effect = higher value
In short: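 Test agents were incubated with a yeast strain of defined genotype (DNA damage repair defect). Inhibition of growth was derived by comparison with vehicle-exposed cultures.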

[15] = NCI Yeast Anticancer Drug Screen. Data for the rad18 strain (AID 177); details: S. cerevisiae rad18 mutant growth inhibition, stronger effect = higher value
In short: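 A genetically defined yeast mutant impaired in DNA damage repair was treated with test compounds, then its growth was measured against cultures receiving vehicle alone.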

[16] = at 5.0 µM (retest, dose inferred, filed as 0.5)
[17] = at 50.0 µM (retest, dose inferred, filed as 5.0)

What does the source list for `CCN(CC)CC(=O)c1ccc2cc(Cl)c3ccccc3c2c1`?
growth inhibition ([1]; at 1.2 µM): 6%; growth inhibition ([1]; at 3.7 µM): 17%; growth inhibition ([1]; at 11.0 µM): 99% (active); growth inhibition ([1]; at 33.0 µM): 98% (active); growth inhibition ([1]; at 100.0 µM): 98% (active); growth inhibition ([2]; at 1.2 µM): 68%; growth inhibition ([2]; at 3.7 µM): 85% (active); growth inhibition ([2]; at 11.0 µM): 98% (active); growth inhibition ([2]; at 33.0 µM): 98% (active); growth inhibition ([2]; at 100.0 µM): 98% (active); growth inhibition ([3]; at 1.2 µM): 0%; growth inhibition ([3]; at 3.7 µM): 13%; growth inhibition ([3]; at 11.0 µM): 99% (active); growth inhibition ([3]; at 33.0 µM): 99% (active); growth inhibition ([3]; at 100.0 µM): 99% (active); growth inhibition ([4]; at 1.2 µM): 9%; growth inhibition ([4]; at 3.7 µM): 18%; growth inhibition [4, 16]: 26%; growth inhibition ([4]; at 11.0 µM): 98% (active); growth inhibition ([4]; at 33.0 µM): 98% (active); growth inhibition [4, 17]: 98% (active); growth inhibition ([4]; at 50.0 µM): 99% (active); growth inhibition ([4]; at 100.0 µM): 98% (active); growth inhibition ([5]; at 1.2 µM): 12%; growth inhibition ([5]; at 3.7 µM): 24%; growth inhibition [5, 16]: 26%; growth inhibition ([5]; at 11.0 µM): 99% (active); growth inhibition ([5]; at 33.0 µM): 99% (active); growth inhibition [5, 17]: 99% (active); growth inhibition ([5]; at 50.0 µM): 99.2% (active); growth inhibition ([5]; at 100.0 µM): 99% (active); growth inhibition ([6]; at 1.2 µM): 6%; growth inhibition ([6]; at 3.7 µM): 13%; growth inhibition ([6]; at 11.0 µM): 99% (active); growth inhibition ([6]; at 33.0 µM): 99% (active); growth inhibition ([6]; at 100.0 µM): 99% (active); growth inhibition [7, 16]: 42%; growth inhibition [7, 17]: 99% (active); growth inhibition ([7]; at 50.0 µM): 99.2% (active); growth inhibition ([8]; at 1.2 µM): 8%; growth inhibition ([8]; at 3.7 µM): 11%; growth inhibition ([8]; at 11.0 µM): 99% (active); growth inhibition ([8]; at 33.0 µM): 98% (active); growth inhibition ([8]; at 100.0 µM): 99% (active); growth inhibition [9, 16]: 6%; growth inhibition [9, 17]: 99% (active); growth inhibition ([9]; at 50.0 µM): 99.2% (active); growth inhibition ([10]; at 1.2 µM): -4%; growth inhibition ([10]; at 3.7 µM): 3%; growth inhibition [10, 16]: 10%; growth inhibition ([10]; at 11.0 µM): 98% (active); growth inhibition ([10]; at 33.0 µM): 98% (active); growth inhibition [10, 17]: 98% (active); growth inhibition ([10]; at 50.0 µM): 99.2% (active); growth inhibition ([10]; at 100.0 µM): 98% (active); growth inhibition ([11]; at 1.2 µM): 7%; growth inhibition ([11]; at 3.7 µM): 24%; growth inhibition ([11]; at 11.0 µM): 99% (active); growth inhibition ([11]; at 33.0 µM): 98% (active); growth inhibition ([11]; at 100.0 µM): 98% (active); growth inhibition ([12]; at 1.2 µM): 12%; growth inhibition ([12]; at 3.7 µM): 23%; growth inhibition ([12]; at 11.0 µM): 99% (active); growth inhibition ([12]; at 33.0 µM): 99% (active); growth inhibition ([12]; at 100.0 µM): 98% (active); growth inhibition ([13]; at 1.2 µM): 25%; growth inhibition ([13]; at 3.7 µM): 53%; growth inhibition ([13]; at 11.0 µM): 99% (active); growth inhibition ([13]; at 33.0 µM): 98% (active); growth inhibition ([13]; at 100.0 µM): 98% (active); growth inhibition [14, 16]: 48%; growth inhibition [14, 17]: 98% (active); growth inhibition ([14]; at 50.0 µM): 99.2% (active); growth inhibition ([15]; at 1.2 µM): 20%; growth inhibition ([15]; at 3.7 µM): 42%; growth inhibition ([15]; at 11.0 µM): 99% (active); growth inhibition ([15]; at 33.0 µM): 98% (active); growth inhibition ([15]; at 100.0 µM): 98% (active)
